The text below walks through data of PubChem BioAssay.

A short description of assay [1]: HepG2 liver cancer cell viability effects, profiling panel, resazurin fluorescence, 24 h, PK04 Diversity Set (AID 1172). To be noted: higher = more signal. In general terms: The colour change of resazurin is a common sign of viable cells or microbes.
Assay [2] in a line: basal S. cerevisiae growth modulation, no modifier, primary screen, OD600, strain BY4716, 24 h, basal condition (AID 1173). To be noted: OD600, 24 h, higher = more signal, called active from +8 up or from −8 down.
Assay [3] is described as follows: MM1S myeloma cell viability, profiling panel, resazurin fluorescence, basal, 24 h, PK04 Diversity Set (AID 1174).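 Note: MM1S multiple myeloma cell line.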 The settings on record: higher = more signal, called active from +8 up or from −8 down.
Assay [4] has as its target Dihydroorotate dehydrogenase (quinone), mitochondrial (Plasmodium falciparum (isolate 3D7)) (UniProt Q08210). The assay is described as follows: PfDHODH enzyme inhibitors, primary screen, biochemical, C-terminal His tag, absorbance 600 nm (AID 1175).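 Note: recombinant parasite enzyme with a five histidine tag at its C terminus.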 To be noted: DCIP absorbance 600 nm, higher = more signal, called active from +8 up or from −8 down.
The nature of assay [5]: P. aeruginosa biofilm formation inhibitors, primary screen, strain PAO1, LB-PBS medium, absorbance 600 nm (AID 1176). The settings on record: P. aeruginosa PAO1 growth/biofilm, A600, 12 h; higher = more signal.
Assay [6] can be described thus: S. cerevisiae RM11-1a growth modifiers, primary screen, strain RM11-1a, OD600, basal, 24 h (AID 1177).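 Note: cultures grown under basal conditions with no added stressor.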 To be noted: OD600, 24 h, higher = more signal, called active from +8 up or from −8 down.
Assay [7] can be described thus: E. coli acrAB mutant growth effects, primary screen, E. coli filamentation inducers, strain DRC39, OD650, 24 h (AID 1178).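 Note: growth measured as culture turbidity by optical density at 650 nm.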 The settings on record: higher = more signal, called active from +8 up or from −8 down.
Assay [8] in a line: E. coli acrAB mutant growth effects, primary screen, E. coli filamentation inducers, strain DRC39, OD650, 48 h (AID 1179).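 Note: screen aims at cell division blockers that make cells filament.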 The settings on record: E. coli DRC39 delta-acrAB growth, higher = more signal, called active from +8 up or from −8 down.
The nature of assay [9]: RPMI8226 myeloma cell viability, profiling panel, resazurin fluorescence, basal, 24 h, PK04 Diversity Set (AID 1180).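 Note: RPMI8826 multiple myeloma cell line at 5000 cells per well.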 To be noted: higher = more signal.
Assay [10] has as its target E3 ubiquitin-protein ligase XIAP (Homo sapiens) (UniProt P98170). Kind of assay: XIAP binders, primary screen, biophysical, small-molecule microarray, fluorescence 635 nm (AID 1181).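 Note: score merges 667 nm emission and signal to noise over triplicate slides.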 The settings on record: small-molecule microarray binding, higher = more signal.
In assay [11] the test system is XIP peptide (Xip251-270) binding. The assay is described as follows: small-molecule binders of XIP peptide, primary screen, biochemical, small-molecule microarray, fluorescence 635/667 nm, 0.1 µg/mL protein (AID 1182). The settings on record: fluorescent protein binding, 635 nm, higher = more signal, called active from +8 up or from −8 down.
Another assay deals with XIP peptide (Xip251-270). The assay is described as follows: small-molecule binders of XIP peptide, primary screen, biochemical, small-molecule microarray, fluorescence 635/667 nm, 0.5 µg/mL protein (AID 1183). The settings on record: small-molecule microarray binding, fluorescence 635 nm; higher = more signal.
Assay [12] is described as follows: Plasmodium falciparum growth inhibition, primary screen, strain 3D7, DAPI fluorescence, 100 nL (AID 1184).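 Note: parasites grown inside human red blood cells in medium with human serum.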 The settings on record: P. falciparum 3D7 growth, 3 d, higher = more signal.
In assay [13] the target is Homeobox protein Hox-A13 (Mus musculus) (UniProt Q62424). The assay is described as follows: inhibitors of HoxA13-DNA binding, primary screen, biochemical, fluorescence polarization, labeled oligonucleotide (AID 1185). To be noted: 15 min, higher = more signal, called active from +8 up or from −8 down. (Polarisation of emitted light reports the rotation of a fluorescent probe.)

The nature of assay [14]: inhibitors of hydroxyurea-induced Chk1 phosphorylation, primary screen, imaging, HeLa, phospho-Chk1 antibody, percent positive cells (AID 1186). To be noted: hydroxyurea-induced phospho-Chk1 immunofluorescence imaging, higher = more signal.
The nature of assay [15]: inhibitors of hydroxyurea-induced Chk1 phosphorylation, primary screen, imaging, HeLa, phospho-Chk1 nuclear intensity (AID 1187). To be noted: hydroxyurea-induced phospho-Chk1 immunofluorescence imaging, higher = more signal.

Activity calls are given as the source filed them. Unless noted, the rule behind the calls is not given here.

Homeobox protein Hox-A13 (Mus musculus), sequence (Q62424 whole entry, looked up): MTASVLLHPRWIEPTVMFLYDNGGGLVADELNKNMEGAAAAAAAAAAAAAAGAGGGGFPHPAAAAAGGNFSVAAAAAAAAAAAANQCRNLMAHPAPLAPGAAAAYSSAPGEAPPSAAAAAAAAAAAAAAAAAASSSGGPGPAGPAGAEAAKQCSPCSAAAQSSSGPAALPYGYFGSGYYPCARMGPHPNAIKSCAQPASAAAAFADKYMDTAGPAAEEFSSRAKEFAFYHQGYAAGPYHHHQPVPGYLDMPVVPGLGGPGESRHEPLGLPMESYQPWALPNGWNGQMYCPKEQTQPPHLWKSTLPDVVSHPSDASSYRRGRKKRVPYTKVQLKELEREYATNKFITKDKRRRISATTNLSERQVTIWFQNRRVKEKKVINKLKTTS
Dihydroorotate dehydrogenase (quinone), mitochondrial (Plasmodium falciparum (isolate 3D7)), sequence (Q08210 whole entry, looked up): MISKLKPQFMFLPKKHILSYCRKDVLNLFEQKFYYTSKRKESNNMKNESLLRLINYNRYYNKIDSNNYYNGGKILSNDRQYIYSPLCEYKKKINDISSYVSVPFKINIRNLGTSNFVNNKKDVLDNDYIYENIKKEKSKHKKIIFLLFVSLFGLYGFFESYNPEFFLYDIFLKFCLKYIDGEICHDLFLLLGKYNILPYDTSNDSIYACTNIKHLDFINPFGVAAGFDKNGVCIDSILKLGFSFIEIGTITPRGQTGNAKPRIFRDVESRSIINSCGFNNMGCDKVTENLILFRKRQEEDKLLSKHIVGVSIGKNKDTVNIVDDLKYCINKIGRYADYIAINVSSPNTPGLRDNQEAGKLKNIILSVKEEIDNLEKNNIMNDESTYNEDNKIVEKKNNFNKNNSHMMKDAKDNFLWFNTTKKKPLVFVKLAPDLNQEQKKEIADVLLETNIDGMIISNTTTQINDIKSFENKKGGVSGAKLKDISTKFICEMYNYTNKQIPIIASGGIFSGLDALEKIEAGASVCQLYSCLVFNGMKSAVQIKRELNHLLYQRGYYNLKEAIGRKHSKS
E3 ubiquitin-protein ligase XIAP (Homo sapiens), sequence (P98170 whole entry, looked up): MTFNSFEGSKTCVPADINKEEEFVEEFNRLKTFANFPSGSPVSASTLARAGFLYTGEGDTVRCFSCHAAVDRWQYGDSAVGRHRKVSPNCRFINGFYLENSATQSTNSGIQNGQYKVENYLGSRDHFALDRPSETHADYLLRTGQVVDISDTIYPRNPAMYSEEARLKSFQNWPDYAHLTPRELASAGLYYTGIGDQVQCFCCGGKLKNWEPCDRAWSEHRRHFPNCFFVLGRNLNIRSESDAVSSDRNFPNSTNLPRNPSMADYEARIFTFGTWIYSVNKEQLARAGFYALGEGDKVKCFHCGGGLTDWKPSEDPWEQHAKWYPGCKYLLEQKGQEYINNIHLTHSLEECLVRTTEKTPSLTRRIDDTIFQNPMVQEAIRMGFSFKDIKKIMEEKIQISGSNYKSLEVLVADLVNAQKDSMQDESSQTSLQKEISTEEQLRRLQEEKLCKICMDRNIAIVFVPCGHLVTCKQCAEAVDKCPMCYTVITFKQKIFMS

Turning to `C=C(/C(=C/C[C@H](OC(=O)c1ccncc1)c1ccccc1OCCO)c1cc(C(=O)OC)ccc1OC)C(C)C`, the z-score in assay [1] was 0.456; in assay [2], 0.0223 (inactive); in assay [3], -0.493 (inactive); in [5], 0.297 (inactive); in [6] it was 0.0488 (inactive); in assay [7], -0.822 (inactive). The z-score in assay [8] is -0.869 (inactive); in assay [9], 0.956; in [12], -2.85; in assay [13], -4.77 (inactive); in assay [14], -0.529 (inactive); in assay [15], -0.789 (inactive). In addition, the composite z-score in assay [4] was -4.24 (inactive); in assay [10], -0.0478; in assay [11], -0.0121 (inactive); in the assay on XIP peptide (Xip251-270) it was 0.605.

Regarding `C[C@@H](OCc1ccccc1)C1NC(=O)[C@@]23C(=O)N[C@@H](Cc4ccccc4)C2[C@H](C)[C@@]2(C)O[C@H]2C3/C=C/C/C=C\CNC(=O)[C@H](Cc2ccccc2)NC1=O` (some centres undefined), the z-score was -0.515 in assay [1]; -1.29 (inactive) in assay [2]; -0.614 (inactive) in assay [3]; 0.0359 (inactive) in [5]; -0.658 (inactive) in assay [6]; 2.13 (inactive) in assay [7]. Also, the z-score was 0.5 (inactive) in assay [8]; -0.302 in assay [9]; -2.45 in [12]; -5.7 (inactive) in assay [13]; 0.0781 (inactive) in [14]; 0.544 (inactive) in assay [15]. Also, the composite z-score in assay [4] was -0.199 (inactive); in assay [10] it was -0.0565; in [11], -0.0678 (inactive); in the assay with XIP peptide (Xip251-270), -0.0412.

On to `CC(C)C[C@@H]1NC(=O)[C@@H]2C[C@H](C(=O)NCCCC[N+](C)(C)C)[C@H](c3ccc(O)cc3)N2C1=O`, for which the z-score in assay [1] was -0.965; in [2], 0.166 (inactive); in assay [3] it was -0.524 (inactive); in [5], 0.876 (inactive); in assay [6], 0.0138 (inactive); in [7], 0.382 (inactive). Further, the z-score in [8] was 0.581 (inactive); in assay [9], -0.866; in assay [12] it was -0.174; in assay [13], -1.73 (inactive); in assay [14], 0.757 (inactive); in assay [15] it was 0.0766 (inactive). Moreover, the composite z-score was -31.3 (active) in assay [4], -0.128 in assay [10], 1.03 (inactive) in assay [11] and 0.858 in the assay with XIP peptide (Xip251-270).

For `COc1cccc(C[C@H]2C[C@@H](CO[Si](C(C)C)(C(C)C)C(C)C)N3C(=O)[C@@]4(C(C)=O)O[C@@]23[C@@H]2C(=O)N(C)C(=O)[C@@H]24)c1`, the z-score was 0.65 in [1]; 0.294 (inactive) in [2]; -0.494 (inactive) in assay [3]; 0.82 (inactive) in assay [5]; 0.993 (inactive) in assay [6]; -0.493 (inactive) in assay [7]. In addition, the z-score was -0.638 (inactive) in assay [8]; -0.334 in assay [9]; -1.75 in assay [12]; -3.39 (inactive) in assay [13]; -0.365 (inactive) in assay [14]; -0.482 (inactive) in assay [15]. Further, the composite z-score was 0.0539 (inactive) in assay [4], 0.0082 in assay [10], 0.234 (inactive) in assay [11] and 0.61 with XIP peptide (Xip251-270).

For the molecule `CN(C)CCCNC(=O)[C@@]1(Cc2ccccc2I)c2ccccc2C(=O)N(Cc2ccccc2)[C@H]1c1ccc(CO)cc1`, the z-score in [1] was -3.78; in assay [2], -3.24 (inactive); in [3], -0.892 (inactive); in assay [5] it was 0.292 (inactive); in assay [6], 0.209 (inactive); in assay [7] it was 0.0574 (inactive). The z-score was 0.252 (inactive) in assay [8]; -1.89 in assay [9]; -2.21 in assay [12]; -0.783 (inactive) in assay [13]; 0.22 (inactive) in assay [14]; 0.276 (inactive) in [15]. The composite z-score in assay [4] is -0.19 (inactive); in assay [10] it was 0.24; in [11], 0.869 (inactive); in the assay on XIP peptide (Xip251-270) it was 0.828.

With `C=CCC(OC(C)=O)[C@@H]1[C@@H](N(Cc2cccc3ccccc23)C(=O)c2ccc(C)cc2)c2cc(OCCCO)ccc2N1C(=O)c1ccc2ccccc2n1` (some centres undefined), the z-score in [1] is 0.374; in assay [2], -1.13 (inactive); in assay [3] it was 0.36 (inactive); in [5], -0.877 (inactive); in assay [6], -1.88 (inactive); in assay [7], 0.257 (inactive). In addition, the z-score in [8] is 0.91 (inactive); in assay [9], 0.78; in assay [12] it was -0.344; in [13], -0.702 (inactive); in [14], -0.39 (inactive); in assay [15], -0.404 (inactive). Besides, the composite z-score is -1.35 (inactive) in [4], -0.0535 in assay [10], 0.655 (inactive) in assay [11] and -0.165 with XIP peptide (Xip251-270).

Take `CN(C)CCCC[C@@H]1NC(=O)[C@H]2C[C@@H](C(=O)NCc3ccc(F)cc3)[C@@H](c3ccc(O)cc3)N2C1=O`: the z-score in [1] is 0.222; in assay [2], -0.549 (inactive); in [3] it was 0.766 (inactive); in [5], -0.832 (inactive); in [6], -0.649 (inactive); in assay [7], 0.11 (inactive). Moreover, the z-score in [8] was 0.182 (inactive); in [9], 0.382; in assay [12] it was -0.057; in assay [13], -1.36 (inactive); in assay [14], 0.806 (inactive); in assay [15], 1.32 (inactive). The composite z-score in assay [4] was -1.54 (inactive); in [10], 0.207; in [11], 2.07 (inactive); with XIP peptide (Xip251-270) it was 0.934.

Take `CCCC[C@@H](O)C1=C(COC)Cn2c(=O)n(-c3ccccc3)c(=O)n2[C@H]1CO`: the z-score in assay [1] is -0.603; in [2], -1.86 (inactive); in assay [3], -0.0278 (inactive); in [5], -0.131 (inactive); in [6] it was -2.03 (inactive); in assay [7], 1.15 (inactive). Moreover, the z-score in assay [8] is 1.06 (inactive); in assay [9] it was -0.0456; in [12] it was 0.519; in [13], -0.879 (inactive); in assay [14] it was -0.464 (inactive); in assay [15] it was 0.126 (inactive). Also, the composite z-score in [4] is -1.45 (inactive); in [10], -0.189; in [11], -0.698 (inactive); with XIP peptide (Xip251-270), -0.0217.

`CC(=O)NCCCC[C@@H]1NC(=O)[C@H]2C[C@@H](C(=O)NCCCCCC[N+](C)(C)C)[C@@H](c3ccc(O)cc3)N2C1=O`: the z-score was 0.387 in assay [1]; -0.0177 (inactive) in assay [2]; 0.319 (inactive) in assay [3]; 0.519 (inactive) in assay [5]; -0.533 (inactive) in assay [6]; -0.04 (inactive) in assay [7]. Besides, the z-score in assay [8] was -0.63 (inactive); in assay [9] it was -0.0771; in assay [12] it was -0.0467; in assay [13], -2.81 (inactive); in assay [14], -0.207 (inactive); in assay [15], 0.0348 (inactive). Also, the composite z-score in assay [4] was -1.03 (inactive); in assay [10] it was -0.0062; in [11], 0.265 (inactive); with XIP peptide (Xip251-270), 0.883.
